Only some compounds are listed: those with a hit (about 3.1% of all), similar ones and a draw of the others.
ALOX15B inhib – blocks human 15-lipoxygenase 2 activity; 110,000 tested, 0.56% active; purified 15hLO-2, xylenol orange hydroperoxide absorbance; Potency, µM (titrated, usually from 57.1 µM), for inactives: at the highest dose activity change, negative = inhibition, actives largely listed as inhibitors; AID 881; also: potency is read from the fitted curve at half-maximal effect; nearly all actives have a fitted effect of over 60% in size
Target sequence (O15296 whole entry, looked up): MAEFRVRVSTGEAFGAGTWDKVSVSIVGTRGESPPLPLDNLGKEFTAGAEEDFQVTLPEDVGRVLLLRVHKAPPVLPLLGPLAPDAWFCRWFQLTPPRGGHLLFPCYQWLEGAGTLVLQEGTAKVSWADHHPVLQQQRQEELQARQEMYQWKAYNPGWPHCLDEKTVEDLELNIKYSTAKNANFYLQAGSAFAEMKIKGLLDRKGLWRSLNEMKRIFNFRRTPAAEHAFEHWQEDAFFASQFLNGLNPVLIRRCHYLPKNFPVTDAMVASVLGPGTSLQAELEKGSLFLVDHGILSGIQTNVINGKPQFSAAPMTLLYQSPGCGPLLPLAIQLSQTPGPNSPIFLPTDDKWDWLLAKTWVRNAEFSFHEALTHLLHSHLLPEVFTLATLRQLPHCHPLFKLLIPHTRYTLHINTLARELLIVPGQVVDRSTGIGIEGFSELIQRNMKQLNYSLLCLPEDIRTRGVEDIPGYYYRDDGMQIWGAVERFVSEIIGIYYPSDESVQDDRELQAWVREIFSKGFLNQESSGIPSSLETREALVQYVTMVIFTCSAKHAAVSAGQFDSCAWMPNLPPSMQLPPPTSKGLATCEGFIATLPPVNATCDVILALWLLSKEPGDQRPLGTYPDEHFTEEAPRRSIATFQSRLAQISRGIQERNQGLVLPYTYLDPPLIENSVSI
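Read-out: hydroperoxide product oxidises ferrous iron, measured as xylenol orange complex via the 573-to-405 nm absorbance ratio after 30 min. Reaction: 50 nM enzyme, 15 min compound preincubation, 45 uM arachidonic acid, 90 min RT, Hepes pH 7.5 with Triton X-100.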
PNC inhibitor – inhibitors of perinucleolar compartment assembly | 140,000 tested, 3.1% active | AID 2417 | PC3M PTB-GFP, PNC prevalence imaging, 16 h; stronger effect = lower value | activity change (PNC), negative = inhibition, % at 10 µM;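 active = readout at or below -70, meaning at least 70% loss of cells showing the perinucleolar compartment, a nuclear body marking cancer cells; inconclusive = readout between -30 and a set limit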;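 also: plate controls were DMSO wells for no effect and camptothecin positive control wells for full effect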
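PC3M cells stably expressing PTB-GFP, 750–1000 cells/well, treated 16 h at 37 °C with compound (23 nl of library stock), in duplicate. After paraformaldehyde fixation and Hoechst stain, imaged at 20x; PNC prevalence scored by image analysis.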
ALOX12 inhib – inhibitors of human 12-lipoxygenase (ALOX12) | Potency, µM (titrated, usually from 57.1 µM), without a hit: top-dose activity change, negative = inhibition, usual class: inhibitors | 150,000 tested, 0.12% active | P18054 | AID 1452 | purified 12-hLO, xylenol orange hydroperoxide absorbance; also: potency is read from the fitted curve at half-maximal effect; nearly all actives have a fitted effect of over 55% in size
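Hydroperoxide output read as Fe(III)-xylenol orange absorbance, 573-to-405 nm ratio, after 30 min reaction with 40 uM arachidonic acid. Enzyme: 150 nM purified human 12hLO, 15 min compound preincubation; 25 mM Hepes pH 7.0, room temperature.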
Numbers without * were called inactive; u = inconclusive; x = no result shown; [ ] = remark or other dose. Unless noted, calls follow the shape of the dose curve; as a rule, active = well fitted curve in the direction sought with a large enough effect; inconclusive = small, poorly fitted or top-dose-only effect, or another doubt; inactive = no such curve, though single readings can be large; an effect the other way counts as inactive or inconclusive. Unless noted, % is scaled to controls: 0 for no effect and ±100 for the full control effect.

SMILES	ALOX15B inhib	PNC inhibitor	ALOX12 inhib
CCCNS(=O)(=O)c1ccc(CCC(=O)N2CCOCC2)cc1	4%	7	-7%
O=S(=O)(c1ccc(-c2ccccc2)cc1)N1CCOCC1	6%	10	-2%
Cc1ccc(S(=O)(=O)N[C@H](CN)C(=O)O)cc1	-5%[11.4 µM]	x	-1%[11.4 µM]
O=C(N/N=C/c1c[nH]c2ccccc12)c1[nH]c2ccc(Br)cc2c1-c1ccccc1	x	-112*	-8%
CC1(C)CC[C@]2(C)CC[C@@]3(C)C(=CCC4[C@@]5(C)CCC(O)C(C)(C)C5CC[C@@]43C)C2C1 (some centres undefined)	0%	x	-2%
COc1cc(C(=O)N2CCCc3ccccc32)cc(OC)c1OC	x	31	5%
CC1C(=O)OC2C(O)C34C5CC(C(C)(C)C)C36C(OC(=O)C6O)OC4(C(=O)O5)C12O (centres undefined)	10%	x	-3%
CCOc1nc(-c2ccccc2)ccc1-c1noc(-c2ccco2)n1	x	-100*	-2%
COCCn1c(=O)c(-c2cccc(C#N)c2)nc2cnc(Oc3ccc(OC)cc3)nc21	0%	x	x
CN1CCN(CC(=O)Nc2cccc3ccccc23)CC1	-1%[11.4 µM]	x	2%[11.4 µM]
COc1ccc(Oc2ncc3nc(-c4cn(C)c5ccccc45)c(=O)n(C4CC4)c3n2)cc1	-7%	x	x
COc1c(C)c2c(c(O)c1CC=C(C)CCC(=O)OCCN1CCOCC1)C(=O)OC2	-9%[0.0915 µM]	x	-1%[0.00818 µM]
COc1ccc(NC(=S)NCCc2ccc(Cl)cc2)c(OC)c1	25µM*	8	u
Cc1ccc(S(=O)(=O)Nc2ccccc2C=O)cc1	-1%[11.4 µM]	x	3%[11.4 µM]
Cn1c2c(c(=O)n(C)c1=O)C(C(F)(F)F)(C(F)(F)F)N=C(C1CCCCC1)N2	x	-93*	-2%
O=C1c2ccccc2-c2onc3ccc(Oc4ccccc4)c1c23	x	-11	-2%
C=Cc1ccccc1	-10%	x	2%
OB(O)c1ccc(B(O)O)cc1	0%	x	1%
COc1ccc(CCNC(=O)CN2C(=O)c3ccccc3S2(=O)=O)cc1	x	-5	0%
Brc1ccc(OCc2ccccc2)c(CNCc2ccncc2)c1	71%	-109*	4%
COc1ccc(C(=O)/C=C/C(=O)N(Cc2ccccc2)C(C(=O)NC2CCCCC2)c2ccncc2)c(O)c1 (centres undefined)	x	-86*	-3%
COc1ccc(C2Oc3ccccc3C3=C2C(c2cccs2)n2ncnc2N3)cc1 (centres undefined)	17%	-112*	-21%
CCOC(=O)N1CCN(C(=O)N2CCOCC2)CC1	-10%	-17	-4%
O=C1CN(C(=O)CSc2nc(-c3ccccc3)cs2)c2ccccc2N1	x	-91*	-7%
COC(=O)[C@@H]1C[C@H]1[C@@H](NC(=O)c1cccnc1)c1ccccc1	4%	x	-3%
SMILES	ALOX15B inhib	PNC inhibitor	ALOX12 inhib
COc1ccc(-n2c(C)nc(=O)c(-c3ccccc3)c2C)cc1	x	u	1%
COC(=O)C1=C(C)Nc2ccc(C)cc2S1	6.3µM*	-2	-20%
CCC1=C2CC[C@H]3C(=O)N(C)C(=O)[C@H]3[C@H]2[C@@]2(Cc3ccccc3)C(=NCCc3c[nH]c4ccccc34)OC(=O)N2C1=O	-4%	x	2%
CC(C)c1ccc2c(c1)CC[C@H]1[C@@](C)(CN)CCC[C@@]21C	2%[11.4 µM]	x	4%[11.4 µM]
Cn1c(SCC(=O)NCc2ccco2)nnc1-c1ccc(S(=O)(=O)N2CCOCC2)cc1	8%	-100*	-5%
COc1cc(C)c(S(=O)(=O)N2CCOCC2)cc1C	x	-100*	10%
Cc1cccc(NC(=S)N/N=C/c2c[nH]c3ccccc23)c1	x	-82*	u
CC1=CC(C)(C)N(S(=O)(=O)c2ccc(F)cc2)c2ccccc21	-4%	u	-2%
CC1CCN(C(=S)NCCc2ccccc2)CC1	-4%	17	1%
O=S(NCc1ccco1)C12CC3CC(CC(C3)C1)C2 (centres undefined)	x	-100*	-7%
O=C(Nc1ccccc1)N1CCC2(CC1)CCN(C(=O)c1csnn1)CC2	-14%	x	-8%
Cc1ncc(CSc2ccccc2N)c(CO)c1O	-1%[11.4 µM]	x	-2%[11.4 µM]
COP(=O)(OC)c1nc(-c2cccc3ccccc23)oc1NCCc1ccccc1	x	-91*	-5%
COC(=O)[C@@]1(C)C=C[C@@H](Cc2ccccc2)N1C(=O)c1ccccc1	2%	x	-2%
